# Measurements reported in paper PMC4336329 (PLoS ONE, 2015).
# The campaign covered roughly 310,000 compounds. About 14,000 (4.5%) showed an effect of 50% or more. The effect is printed as a negative number. The entries come from a sample that favours strong results as a whole.
# Target: human ether-à-go-go-related gene (hERG) potassium channel (human, UniProt Q12809)
# Experiment: primary screen, population patch clamp on CHO cells stably expressing hERG; higher = less effect of the substance
# 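Also: peak tail current of the secondary pulse compared with the same well before compound.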
# Sequence of human ether-à-go-go-related gene (hERG) potassium channel (Q12809 whole entry, looked up): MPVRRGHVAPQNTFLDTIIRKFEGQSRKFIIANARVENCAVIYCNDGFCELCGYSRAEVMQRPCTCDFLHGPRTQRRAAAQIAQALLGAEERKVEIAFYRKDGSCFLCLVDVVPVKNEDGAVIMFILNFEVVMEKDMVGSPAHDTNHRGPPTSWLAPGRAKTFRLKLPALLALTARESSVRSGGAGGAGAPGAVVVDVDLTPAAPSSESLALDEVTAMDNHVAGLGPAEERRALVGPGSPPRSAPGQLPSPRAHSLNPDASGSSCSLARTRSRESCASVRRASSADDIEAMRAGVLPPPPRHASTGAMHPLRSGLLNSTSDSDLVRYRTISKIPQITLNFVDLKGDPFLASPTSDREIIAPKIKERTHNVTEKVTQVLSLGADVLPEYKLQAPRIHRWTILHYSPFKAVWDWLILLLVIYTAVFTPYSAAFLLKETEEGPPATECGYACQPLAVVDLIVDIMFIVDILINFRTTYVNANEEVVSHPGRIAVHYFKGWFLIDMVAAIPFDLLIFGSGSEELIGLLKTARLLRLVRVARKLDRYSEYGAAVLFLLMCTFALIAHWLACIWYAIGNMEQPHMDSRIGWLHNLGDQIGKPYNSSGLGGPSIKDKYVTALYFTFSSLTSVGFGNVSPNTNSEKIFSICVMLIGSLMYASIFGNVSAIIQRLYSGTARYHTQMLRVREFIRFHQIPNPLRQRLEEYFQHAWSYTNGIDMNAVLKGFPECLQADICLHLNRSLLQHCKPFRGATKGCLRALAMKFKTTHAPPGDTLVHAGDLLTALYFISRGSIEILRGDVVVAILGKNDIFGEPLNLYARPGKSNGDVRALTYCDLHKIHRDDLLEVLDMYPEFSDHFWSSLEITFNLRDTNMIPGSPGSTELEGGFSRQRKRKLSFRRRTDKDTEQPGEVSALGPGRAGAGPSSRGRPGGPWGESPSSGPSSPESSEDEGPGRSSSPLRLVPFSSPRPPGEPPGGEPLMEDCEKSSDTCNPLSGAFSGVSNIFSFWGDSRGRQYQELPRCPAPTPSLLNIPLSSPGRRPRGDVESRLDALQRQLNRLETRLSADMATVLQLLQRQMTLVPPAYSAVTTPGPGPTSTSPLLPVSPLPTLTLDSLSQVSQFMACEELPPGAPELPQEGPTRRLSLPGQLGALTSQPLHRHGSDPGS
row,Compound,"hERG current change (%, negative = inhibition) at 10uM"
1,O=C(Nc1cccc(Cl)c1)N(CCN1CCOCC1)Cc1ccccc1F,-49.6%
2,Cc1ccc(NC(=O)CSc2nnc3ccc(-c4cccnc4)nn23)cc1,-49.3%
3,CS(=O)(=O)c1ccc(C(=O)NCC(c2ccco2)N2CCCCC2)cc1 (stereo not drawn),18%
4,CSc1cccc(NC(=O)C2CCN(C(=O)c3ccccc3C)CC2)c1,-18.7%
5,COc1ccc(C(=O)Nc2ccnn2C2CCN(C(=O)c3cnsn3)CC2)cc1,-11.5%
6,Cc1ccc(/C=C/C(=O)OCC(=O)NCc2ccc(Cl)cc2)o1,-13.9%
7,CCCCN(C(=O)c1ccco1)C1CCS(=O)(=O)C1 (stereo not drawn),0.36%
8,Cc1cc(=O)oc2cc(OCC(=O)Nc3ccccc3C(=O)O)ccc12,11.6%
9,CCc1ccc(OCC(=O)O/N=C(\N)Cc2ccc([N+](=O)[O-])cc2)cc1,-53.9%
10,O=C(NCC(c1ccco1)N1CCCC1)c1cc2cc(Cl)ccc2o1 (stereo not drawn),-67.7%
11,Cc1cc(=O)n(C)c(=O)n1CCCCCCOc1ccc([N+](=O)[O-])cc1,-63.9%
12,Fc1ccc2nc3c(nc2c1)CCCC3,15.3%
13,CCCCNC(=O)COC(=O)c1ccc(F)cc1Cl,-10.8%
14,OCCC1CN(Cc2ccc(Oc3ncccn3)cc2)CCN1C1CCCC1 (stereo not drawn),8.16%
15,CCOC(=O)N1CCN(Cc2nc3c(c(=O)n(C)c(=O)n3C)n2Cc2ccc(F)cc2)CC1,-36.2%
16,O=C(N/N=C/c1ccc([N+](=O)[O-])o1)C1CCCC1,10.6%
17,CCC(C)N(C)C1CCN(C(=S)Nc2cccc(SC)c2)CC1 (stereo not drawn),-45.8%
18,COc1ccccc1N1CCN(Cc2ccc(OC)c3ccccc23)CC1,-5.46%
19,O=[N+]([O-])c1ccc(Sc2ccccc2)nc1,8.82%
20,COc1ccc(CNC(=O)c2cc(=O)c3cc(C)cc(C)c3o2)cc1,2.04%
21,CN(C)CCOCCSc1ccc(Cl)cc1.O=C(O)C(=O)O,-37.3%
22,C=C(c1ccccc1O)n1ccnc1,27.8%
23,CC1CCCC(C)N1CCCNC(=O)C(=O)Nc1ccc2nc3n(c(=O)c2c1)CCCCC3 (stereo not drawn),16.8%
24,COc1ccc(CCNC(=O)c2ccc(CN3CCC(Cc4ccccc4)CC3)cc2)cc1OC,-67.9%
